Data taken from PubChem BioAssay (EPA / NIEHS).
Calls of active or inactive are those of the source. Rule for the calls: active = hit-call score of the fitted dose curve at least 0.9, where 1 is the maximum; inactive = score below 0.9.

target: Signal transducer and activator of transcription 3 (Homo sapiens) (UniProt P40763); assay: ATG_STAT3_CIS: Attagene CIS-FACTORIAL HepG2 Assay for human Signal Transducer and Activator of Transcription 3 (STAT3) (AID 2282963); conditions: HepG2, Attagene cis-factorial STAT3 reporter transcription; actives raise or lower the signal
Description: ATG_CIS is a cell-based, multiplexed-readout assay that uses HepG2, a human liver cell line, with measurements taken at 24 hours after chemical dosing in a 24-well plate.ATG_STAT3_CIS is one of 52 assay component(s) measured or calculated from the ATG_CIS assay. It is designed to make measurements of mRNA induction, a form of inducible reporter, as detected with fluorescence intensity signals by Reverse transcription polymerase chain reaction (RT-PCR) and Capillary electrophoresis technology.Data from the assay component ATG_STAT3_CIS was analyzed into 1 assay endpoint. This assay endpoint, ATG_STAT3_CIS, was analyzed with bidirectional fitting relative to DMSO as the negative control and baseline of activity. Using a type of inducible reporter, measures of mRNA for gain or loss-of-signal activity can be used to understand the reporter gene at the transcription factor-level as they relate to the gene STAT3. Furthermore, this assay endpoint can be referred to as a primary readout, because this assay has produced multiple assay endpoints where this one serves a reporter gene function. To generalize the intended target to other relatable targets, this assay endpoint is annotated to the dna binding intended target family, where the subfamily is stat protein.
Human liver HepG2 cells are transiently transfected with multiple reporter transcription units (MRTUs) in 6-well plates using FuGene 6 reagent (Roche; 3 ml FuGene/1 mg DNA). The MRTU constructs are regulated by a cis-regulating element (promoter). […] A major difference between the CIS and TRANS system is that in CIS activities of endogenous TFs are measured, whereas the TRANS assay evaluates changes in activities of exogenous, chimeric NR-Gal4 proteins. […] At the end of 24 hour incubation, total RNA was isolated using TriZol reagent (Invitrogen). The isolated RNA is then reverse-transcribed using oligo(dT) primer and Mo-MLV reverse transcriptase (Invitrogen) with DNAse I (Ambion) treatment for 30 min. The one-tenth of the produced cDNA was amplified by PCR using Taq DNA polymerase (Invitrogen) and two reporter sequence-specific primers. The PCR products were fluorescently labeled by primer extension with 6-arboxyfluorescein (6-FAM) 5'-labeled reporter sequence-specific primer (2 min at 95 C, 20 s at 68 C and 10 min at 72 C) and these products were digested with 5U of HpaI (New England Biolabs) for 2h at 37 C. The fragments were purified using Qiaquick PCR columns (Qiagen), analyzed on an ABI 3130xL genetic analyzer (Applied Biosystems) with peak positions identified by using a set of X-rhodamine (ROX)-labeled MapMarker1000 molecular weight standards (BioVentures). The raw capillary electrophoresis data was processed using Attagraph software (Attagene).

Sequence of Signal transducer and activator of transcription 3 (Homo sapiens) (P40763 whole entry, looked up): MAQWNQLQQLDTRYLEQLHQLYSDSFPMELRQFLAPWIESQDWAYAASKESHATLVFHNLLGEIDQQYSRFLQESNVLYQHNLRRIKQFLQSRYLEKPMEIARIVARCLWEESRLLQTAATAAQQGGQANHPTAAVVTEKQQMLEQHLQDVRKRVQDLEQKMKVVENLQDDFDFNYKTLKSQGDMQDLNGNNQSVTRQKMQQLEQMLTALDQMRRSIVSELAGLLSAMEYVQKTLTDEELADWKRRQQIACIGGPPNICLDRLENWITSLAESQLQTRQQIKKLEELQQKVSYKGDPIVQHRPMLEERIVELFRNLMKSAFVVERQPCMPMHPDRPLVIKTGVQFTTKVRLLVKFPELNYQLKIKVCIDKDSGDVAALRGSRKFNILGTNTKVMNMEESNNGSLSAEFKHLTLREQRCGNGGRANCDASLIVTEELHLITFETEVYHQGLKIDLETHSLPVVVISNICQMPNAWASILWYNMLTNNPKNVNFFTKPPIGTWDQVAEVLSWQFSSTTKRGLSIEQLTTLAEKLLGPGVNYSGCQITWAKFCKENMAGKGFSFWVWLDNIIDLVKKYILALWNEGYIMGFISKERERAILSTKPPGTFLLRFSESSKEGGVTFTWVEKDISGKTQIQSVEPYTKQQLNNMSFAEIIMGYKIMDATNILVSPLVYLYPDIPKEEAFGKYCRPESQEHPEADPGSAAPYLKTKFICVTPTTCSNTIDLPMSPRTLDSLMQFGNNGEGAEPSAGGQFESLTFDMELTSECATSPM

For `CCC(C(=O)NC(N)=O)c1ccccc1` (stereo not given), which outcome is on record?
The outcome was “inactive”.

How did the outcome turn out when `CCC(=O)OCc1ccccc1` was run?
Its outcome is “inactive”.

How did the outcome turn out when `CCCCCCCCCCCCCOS(=O)(=O)O` was run?
Its outcome is “inactive”.

For `O=C1c2ccccc2C(=O)N1SC1CCCCC1`, which AC50 is on record?
The AC50 was 145 µM (active).

For `CNC[C@H](O)c1cccc(O)c1`, which outcome is on record?
The outcome was “inactive”.

For `CC1=CCC2C(C1)C2(C)C` (stereo not given), which outcome is on record?
The outcome was “inactive”.

Which outcome does the source give for `CC(C)[C@@H]1CC[C@@H](C)CC1=O` here?
Its outcome is “inactive”.

With `BrC1CCC(Br)C(Br)CCC(Br)C(Br)CCC1Br` (stereo not given) as the molecule, how does the outcome read?
Its outcome is “inactive”.

How did the outcome turn out when `[Ca+2]` was run?
Its outcome is “inactive”.

With `C=COCCOCCOCCOC=C` as the molecule, how does the outcome read?
Its outcome is “inactive”.

How did the outcome turn out when `Nc1cc([N+](=O)[O-])ccc1Cl` was run?
The outcome was “inactive”.

`O=C1CCCCCCCCCCOCCCCO1` was tested. Which outcome did it give?
The outcome was “inactive”.

Which outcome does the source give for `O=C1NC(=O)c2ccccc21` here?
The outcome was “inactive”.

How did the outcome turn out when `Cc1cccc(C)c1C` was run?
Its outcome is “inactive”.

For `O=C(Cl)c1cccc(C(=O)Cl)c1`, which outcome is on record?
Its outcome is “inactive”.

With `CCC(=O)/C=C/C1C(C)=CCCC1(C)C` (stereo not given) as the molecule, how does the outcome read?
Its outcome is “inactive”.

`OCCCCCO` was tested. Which outcome did it give?
The outcome was “inactive”.

How did the outcome turn out when `Cc1ccc2sc3cccc(C)c3c2c1` was run?
The outcome was “inactive”.

`O=S(=O)(O)NC1CCCCC1` was tested. Which outcome did it give?
The outcome was “inactive”.

`COc1ccc(Nc2ccccc2)c(C)c1` was tested. Which outcome did it give?
The outcome was “inactive”.

`Cc1ncc([N+](=O)[O-])n1C` was tested. Which outcome did it give?
The outcome was “inactive”.

With `O=C(COc1ccc(Cl)cc1)N1CCN(Cc2ccc3c(c2)OCO3)CC1` as the molecule, how does the outcome read?
Its outcome is “inactive”.

Which outcome does the source give for `Cc1ccc(Nc2ccc(O)c3c2C(=O)c2ccccc2C3=O)cc1` here?
Its outcome is “inactive”.

`Cc1cccc(Nc2ccccc2C(=O)O)c1C` was tested. Which outcome did it give?
Its outcome is “inactive”.

With `CCCCCCCCCCCCCCCC(=O)OC[C@H](O)[C@H]1OC(=O)C(O)=C1O` as the molecule, how does the outcome read?
The outcome was “inactive”.

For `C=CC(=O)OCCOCCOCC`, which outcome is on record?
Its outcome is “inactive”.

Which outcome does the source give for `CCCCCCCCCOC(C)=O` here?
Its outcome is “inactive”.

`C=C(C)C(=O)NCCCN(C)C` was tested. Which outcome did it give?
Its outcome is “inactive”.

`NC(=O)Nc1ccc(Cl)cc1` was tested. Which outcome did it give?
Its outcome is “inactive”.

For `O=C1CCc2ccccc2O1`, which outcome is on record?
The outcome was “inactive”.

Which outcome does the source give for `COC(=O)c1ccc(C)cc1` here?
Its outcome is “inactive”.

For `CC(C)(N)CO`, which outcome is on record?
Its outcome is “inactive”.

With `CC(C)CCCCCCCOC(=O)c1ccc(C(=O)OCCCCCCCC(C)C)c(C(=O)OCCCCCCCC(C)C)c1` as the molecule, how does the outcome read?
Its outcome is “inactive”.

`C[C@H]1C[C@H]2[C@@H]3CCC4=CC(=O)C=C[C@]4(C)[C@@]3(F)[C@@H](O)C[C@]2(C)[C@@]1(O)C(=O)COP(=O)(O)O` was tested. Which outcome did it give?
The outcome was “inactive”.

With `Nc1ccc(F)c([N+](=O)[O-])c1` as the molecule, how does the outcome read?
The outcome was “inactive”.

How did the outcome turn out when `CSc1nnc(C(C)(C)C)c(=O)[nH]1` was run?
Its outcome is “inactive”.

How did the outcome turn out when `O=C(O)c1ccc([N+](=O)[O-])cc1` was run?
The outcome was “inactive”.

For `CCCCCCCCCCCCN`, which outcome is on record?
The outcome was “inactive”.

`Cc1ccc(C(C)C)cc1O` was tested. Which outcome did it give?
The outcome was “inactive”.

How did the outcome turn out when `CNCCO` was run?
The outcome was “inactive”.
